The whole screen tested about 220,000 compounds, of which about 750 (0.34%) were called active. The list comes from a sample in which actives are over-represented; it also holds similar structures and randomly drawn compounds. A number with no mark means an inactive call. No stated cut-off is given here; in the data, active means response below about 60% or above about 140%; inactive means in between.

Chain of Guanine nucleotide-binding protein G(o) subunit alpha (Homo sapiens) (P09471 whole entry, looked up): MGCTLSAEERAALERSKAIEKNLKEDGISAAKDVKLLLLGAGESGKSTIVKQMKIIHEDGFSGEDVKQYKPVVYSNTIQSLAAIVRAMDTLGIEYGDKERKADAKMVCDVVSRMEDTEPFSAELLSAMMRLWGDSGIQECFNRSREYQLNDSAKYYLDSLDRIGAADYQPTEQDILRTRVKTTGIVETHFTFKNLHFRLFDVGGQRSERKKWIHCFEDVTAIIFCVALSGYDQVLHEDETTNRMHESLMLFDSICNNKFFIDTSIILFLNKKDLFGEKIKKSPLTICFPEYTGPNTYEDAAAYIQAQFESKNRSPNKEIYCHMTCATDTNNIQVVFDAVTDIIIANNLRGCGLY

The assay concerns the target Guanine nucleotide-binding protein G(o) subunit alpha (Homo sapiens) (UniProt P09471). Briefly: RGS8-Galphao binding modulators, primary screen, biochemical, multiplexed bead flow cytometry (AID 1423).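 Further: Galphao activated as the GDP aluminium fluoride complex binding bead-coupled RGS8.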 The settings on record: at 10 µM, actives lie on both sides. In general terms: A flow cytometer gives signals particle by particle.
Take `Oc1ccc(N=Nc2nccs2)c(O)c1`: the response (percent of control binding) was 6.26% (active).

Take `CC(C)(C)C1C/C(=C/c2ccco2)C(=O)/C(=C/c2ccco2)C1` (configuration not stated): the response (percent of control binding) is 97.5%.

Regarding `COc1ccc(S(=O)(=O)N2CCCCCC2)cc1C(=O)OCC(=O)Nc1cc(C)on1`, the response (percent of control binding) is 100%.

Turning to `COc1ccc(N2C(=O)CNC2=S)cc1`, the response (percent of control binding) is 102%.

As to `CCOC(=O)CNc1nc2ccccc2n2c(C)nnc12`, the response (percent of control binding) is 99.9%.

Take `CCSc1nc(C)c(CCOc2cccc(C)c2)c(=O)[nH]1`: the response (percent of control binding) was 101%.

As to `O=C(COc1nc2ccccc2nc1N1CCOCC1)NCC(F)(F)F`, the response (percent of control binding) was 86%.

Consider `O=C(CSc1ccccc1)Nc1ccc(C(=O)Nc2cccc(O)c2)cc1`, for which the response (percent of control binding) was 109%.

On to `O=C1CCC(=O)N(O)CCCCCNC(=O)CCC(=O)N(O)CCCCCNC(=O)CCC(=O)N(O)CCCCCN1`, for which the response (percent of control binding) is 55.9% (active).

Consider `C[C@@H]1NC(=O)c2cc([N+](=O)[O-])cc(F)c2NCCC[C@@H](C(N)=O)NC(=O)[C@H](CC(N)=O)NC1=O`, for which the response (percent of control binding) was 100%.

Consider `O=C(COC(=O)c1ccc[nH]c1=O)Nc1ccc2c(c1)OC(F)(F)O2`, for which the response (percent of control binding) was 104%.

With `O=C(C1CC1)N1N=C2CCCCC2C1(O)C(F)(F)F` (configuration not stated), the response (percent of control binding) is 100%.

Regarding `CC(NC(=O)C1CCC(CNc2c(N3CCOCC3)c(=O)c2=O)CC1)c1ccccc1` (configuration not stated), the response (percent of control binding) was 99.7%.

Consider `O=C(CN1CCOCC1)Nc1c(Cl)cc(Cl)cc1Cl`, for which the response (percent of control binding) was 96%.

For `C=CCNC(=O)COC(=O)c1ccccc1C(=O)N(C)C1CCCCC1`, the response (percent of control binding) is 103%.

`CCC(=O)Nc1nc(OC)cc(OC)n1`: the response (percent of control binding) was 100%.

Regarding `Cc1c(C(=O)Nc2cccc(-c3nnc4n3CCCCC4)c2)oc2ccccc12`, the response (percent of control binding) was 101%.

Take `N#Cc1nc(COc2ccc(-c3ccccc3)cc2)oc1NCc1cccnc1`: the response (percent of control binding) was 167% [activator] (active).

On to `CC(C)(C)CN1C(=O)C(=O)NC[C@H]1Cc1cccc2ccccc12`, for which the response (percent of control binding) is 96.5%.

On to `CCOc1ccccc1NC(=O)CCN1CCN(S(=O)(=O)c2ccc(OC)cc2)CC1`, for which the response (percent of control binding) was 99.6%.

As for `NC(=O)C1(N2CCCCC2)CCN(C(=S)Nc2ccc(Cl)cc2)CC1`, the response (percent of control binding) is 129%.

Consider `CC(=O)Nc1nc(N(C)C)nc(N(C)C)n1`, for which the response (percent of control binding) is 25.1% (active).

As for `O=C(Cc1ccccc1)NCC1OCCc2ccccc21` (configuration not stated), the response (percent of control binding) is 100%.

In the case of `COC(=O)c1c(NC(=O)CN2CCN(S(=O)(=O)c3ccccc3[N+](=O)[O-])CC2)sc2c1CCC(C)C2` (configuration not stated), the response (percent of control binding) is 104%.

Consider `CC(NC(=O)COC(=O)C1CCN(S(=O)(=O)c2ccccc2C(F)(F)F)CC1)c1ccccc1` (configuration not stated), for which the response (percent of control binding) is 148% [activator] (active).

For `Cc1ccc(S(=O)(=O)N2CCOCC2)cc1C(=O)NC(=S)N(Cc1ccccc1)C(C)C`, the response (percent of control binding) is 96.3%.

As to `O=C(CCCl)Nc1ccc(S(=O)(=O)NCc2ccco2)cc1`, the response (percent of control binding) is 98.5%.
